We go through seven compounds from PubChem BioAssay (NCATS).

The structures appear in SMILES notation. Results filed as inconclusive are left out. Calls of active or inactive are those of the source. Unless noted, calls come from the whole dose curve; as a rule, active = well fitted curve in the direction sought with a large enough effect; inconclusive = small, poorly fitted or top-dose-only effect, or another doubt; inactive = no such curve, though single readings can be large; an effect the other way counts as inactive or inconclusive.

Assay [1] deals with Thyrotropin receptor (Homo sapiens) (UniProt P16473). Nature of the assay: qHTS Assay for Antagonists of the Thyroid Stimulating Hormone Receptor (AID 488980). Note: series mostly up to about 58 µM; 0% is about no effect. The method in brief:
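TSHR-transfected HEK293 cells (2000/well) in HEPES-buffered HBSS with 70 uM RO 20-1724 were stimulated with 4 nM TSH (EC80, final) in the presence of compound. cAMP was measured by HTRF competition after lysis and 30 min at RT.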
Background: qHTS replaces the single test concentration by a dilution series.

The target in assay [2] is D(1A) dopamine receptor (Homo sapiens) (UniProt P21728). Description: HTS Assay for Allosteric Agonists of the Human D1 Dopamine Receptor: Primary Screen for Agonists (AID 488981). Note: 0% is about no effect. In short, it runs like this: (§1)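 Calcium flux in an inducible, force-coupled HEK293 Trex D1 line (overnight at 30 C): agonist mode is the 180 s kinetic read after compound; potentiator mode is the following 180 s read after dopamine at EC20.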

The target is the same in assay [3]. Description: HTS Assay for Allosteric Agonists of the Human D1 Dopamine Receptor: Primary Screen for Antagonists (AID 488983).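 Note: calcium flux response to an EC80 dopamine challenge measured with no-wash dye; nearly all actives have a fitted effect of over 65% in size.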 Note: potency is the fitted concentration of half-maximal effect. The method in brief:
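In this primary screen, compounds are applied to calcium-dye-loaded HEK293 T-REx cells with force-coupled D1 expression induced overnight at 30 C. An EC80 of dopamine follows the 180 s compound phase, and calcium is monitored for a further 180 s.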

Assay [4] has as its target ATP-dependent 6-phosphofructokinase (Trypanosoma brucei brucei) (UniProt O15648). Nature of the assay: qHTS Assay to Find Inhibitors of T. brucei phosphofructokinase: hit validation (AID 492961).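 Note: luminescence reports ADP formed as PFK phosphorylates fructose-6-phosphate with ATP; series mostly up to about 51 µM; % is set by controls: 0 for no effect and ±100 for the full control effect.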 The method in brief: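 Measures ADP output of PFK (1.25 nM) at 0.1 mM ATP, 0.5 mM F6P, pH 8.0 TEA buffer with 5 mM MgCl2. No-enzyme wells define full inhibition; uninhibited enzyme wells define zero.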

Assay [5] can be described thus: Validation screen for small molecules that induce genotoxicity in human embryonic kidney (HEK293T) cells expressing luciferase-tagged ELG1 (AID 493106). Note: 0% is about no effect. The method in brief:
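In this validation screen, increased ELG1-luciferase signal flags compounds causing genetic stress. HEK293T reporter cells are treated 16 hr (37 °C, 5% CO2), developed with ONE-Glo for 30 min at room temperature, and imaged on a CCD-based reader.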

Assay [6] has as its target ATPase family AAA domain-containing protein 5 (Homo sapiens) (UniProt Q96QE3). Nature of the assay: Validation screen for small molecules that inhibit ELG1-dependent DNA repair in human embryonic kidney (HEK293T) cells expressing luciferase-tagged ELG1 (AID 493107).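 Note: cells co-treated with the DNA-damaging agent 5-fluorouridine alongside compound; series mostly up to about 46 µM; % is set by controls: 0 for no effect and ±100 for the full control effect; inhibitors lower the ELG1-luciferase luminescence signal; nearly all actives have a fitted effect of over 70% in size.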 The method in brief: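 Compounds reducing 5-fluorouridine-driven ELG1-luciferase signal in HEK293T cells were scored; exposure lasted 16 hr at 37 °C with luminescence detected via ONE-Glo.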

Assay [7] can be described thus: Nrf2 qHTS screen for inhibitors: Validation (AID 493153; active = well fitted inhibition curve with a large enough effect in the main read-out, with a control signal flat, not every such curve was filed as active). To be noted: Potency: luciferase luminescence; viability change: measured here: cytotoxicity max response. In short, it runs like this:
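In this counterscreened reporter format, each well gives two signals: CellTiter-Fluor fluorescence for cytotoxicity and ARE-luciferase luminescence for Nrf2 function. A549 ARE_Fluc cells in 5% FBS OPTI-MEM were exposed to compound titrations for 18-24 h.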

The nature of assay [8]: qHTS for Inhibitors of Cell Surface uPA Generation: Validation Assay (AID 493164).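 Note: RAW 264.7 macrophage cells exposed to compound for 18 h; 0% is about no effect.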 In short, it runs like this:
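Compounds are titrated over seven points (2.45 nM–38.3 uM final) onto pre-plated RAW 264.7 cells and incubated for 18 h. Retained intracellular ATP, measured with ATP-Lite, indicates blocked lethal factor entry.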

The target of assay [9] is Galactokinase (Homo sapiens) (UniProt P51570). Nature of the assay: qHTS Validation Assay for Inhibitors of Human Galactokinase (GALK) (AID 493189). Note: 0% is about no effect. In short, it runs like this:
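GALK (5 nM) with 35 uM ATP and 100 uM galactose in HEPES pH 8.0 with MgCl2, NaCl, DTT and BSA. Reaction ran 1 h at room temperature. Residual ATP read by Kinase-Glo Plus luminescence.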

Assay [10] in a line: Validation screen for small molecules that induce DNA re-replication in SW480 colon adenocarcinoma cells (AID 504364). Note: 0% is about no effect. In short, it runs like this:
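Hoechst-stained SW480 nuclei, imaged at 405 nm excitation after 48 hr compound exposure, were counted for elevated DNA content as the re-replication signal.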

The target in assay [11] is Peptidyl-prolyl cis-trans isomerase NIMA-interacting 1 (Homo sapiens) (UniProt Q13526). Description: qHTS Validation Assay to Find Inhibitors of Pin1 (AID 504536; active = well fitted inhibition curve with a large enough effect in the polarisation, with a control signal flat, not every such curve was filed as active; the % refers to the polarisation;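 note: 0% = full Pin1 enzyme wells and -100% = no-enzyme wells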). The method in brief: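 Fluorescence polarization competition: compounds (titration) displace HiFluor-488-labeled Pin1-1b peptide from Pin1 (0.3 uM final) in pH 7.5 HEPES buffer with DTT, 10 min at room temperature; %Activity normalized to no-enzyme wells, curves fitted.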

The target in assay [12] is Phosphoglycerate kinase, glycosomal (Trypanosoma brucei brucei) (UniProt P07378). Nature of the assay: qHTS Validation Assay to Find Inhibitors of Phosphoglycerate Kinase (AID 504547).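 Note: control wells lack PGK and mark full inhibition.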 The method in brief: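 Luminescence end-point (Kinase-Glo Plus, 10 min) after a 60 min room-temperature coupled reaction. GAPDH at 100nM final supplies 1,3-BPG to PGK. Buffer: 100mM TEA pH 7.6, 5mM MgCl2, 0.01% Tween-20. Wells lacking PGK served as controls.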

Assay [13] deals with phosphoglycerate mutase (Leishmania major) (UniProt Q4Q090). Nature of the assay: qHTS Validation Assay to Find Inhibitors of Phosphoglycerate Mutase (AID 504548). Note: series mostly up to about 58 µM; % is set by controls: 0 for no effect and ±100 for the full control effect. In short, it runs like this:
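Luminescent end-point read-out via Kinase-GloPlus after a 10-minute development. Reaction: 1.25nM Leishmania major PGAM with substrate and compound, 45 minutes at room temperature in TEA buffer (pH 7.6) with MgCl2 and Tween-20.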

For assay [14], the target named is Ubiquitin carboxyl-terminal hydrolase 1 (Homo sapiens) (UniProt O94782). Nature of the assay: Inhibitors of USP1/UAF1: Pilot qHTS (AID 504865).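 Note: rhodamine fluorescence freed from ubiquitin-rhodamine substrate followed over time; top concentration of the series differs between compounds; % is set by controls: 0 for no effect and ±100 for the full control effect; nearly all actives have a fitted effect of over 35% in size.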 In short, it runs like this:
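USP1/UAF1 complex at 1 nM preincubated 15 min at room temperature with compound, then Ub-Rho substrate added at 150 nM final. Fluorescence (480/540 nm) read kinetically in 50 mM HEPES pH 7.8, 0.5 mM EDTA, 1 mM TCEP, 0.1 mg/ml BSA, 0.01% Tween-20.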

Assay [15] can be described thus: qHTS for Inhibitors of ATXN expression: Validation of Cytotoxic Assay (AID 588349). Note: % is set by controls: 0 for no effect and ±100 for the full control effect. In short, it runs like this: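 Toxicity of test compounds toward HEK293 cells is scored from cellular ATP content measured by CellTiter Glo. Cells receive titrated doses and incubate 72 hr at 37 degrees C beforehand.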
The nature of assay [16]: qHTS for Inhibitors of ATXN expression: Validation (AID 588378). Note: series mostly up to about 57 µM; % is set by controls: 0 for no effect and ±100 for the full control effect; nearly all actives have a fitted effect of over 75% in size. The method in brief:
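HEK293 cells carrying ATXN2-firefly luciferase reporter, treated with compound 24 h at 37 °C. Viability read first by CellTiter-Fluor (405/525 nm), then reporter expression by Bright-Glo luminescence; controls were a known ATXN2 expression inhibitor and a luciferase inhibitor.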

In assay [17] the target is Transient receptor potential cation channel subfamily V member 1 (Homo sapiens) (UniProt Q8NER1). Nature of the assay: HTS Assay for Compounds that Act as Enhancers of the Vanilloid Receptor 1 (AID 488979). Note: 0% is about no effect. In short, it runs like this:
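Calcium influx kinetics via Fluo-8 (480/520 nm) in TRPV1-expressing cells, 2000/well cultured overnight at 35.5C. Compound-alone read 3 min (agonist phase), followed by EC20 capsaicin challenge for 2 min (enhancer phase).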

The target of assay [18] is Thyrotropin-releasing hormone receptor (Homo sapiens) (UniProt P34981). Nature of the assay: qHTS for Small Molecule Agonists and Allosteric Enhancers of Human TRH Receptor: Validation Screen for Agonists (AID 493127;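 active = calcium activation more than 3 SD above the typical response in the agonist read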;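 note: intracellular calcium rise by fluo-8 fluorescence before TRH EC20 addition; 0% is about no effect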). As to conditions: TRH receptor agonist cell assay; at 2 µM; stronger effect = higher value. In short, it runs like this: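 Kinetic fluorescence assay of agonist-induced calcium release: overnight-plated TRHR cells, room-temperature fluo-8 loading, baseline then compound addition with per-second reads.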

Assay [19] concerns the target D(1A) dopamine receptor (Homo sapiens) (UniProt P21728). Nature of the assay: HTS Assay for Allosteric Agonists of the Human D1 Dopamine Receptor: Primary Screen for Potentiators (AID 488982). Note: 0% is about no effect. The method in brief:
as §1

Chain of Galactokinase (Homo sapiens) (P51570 whole entry, looked up): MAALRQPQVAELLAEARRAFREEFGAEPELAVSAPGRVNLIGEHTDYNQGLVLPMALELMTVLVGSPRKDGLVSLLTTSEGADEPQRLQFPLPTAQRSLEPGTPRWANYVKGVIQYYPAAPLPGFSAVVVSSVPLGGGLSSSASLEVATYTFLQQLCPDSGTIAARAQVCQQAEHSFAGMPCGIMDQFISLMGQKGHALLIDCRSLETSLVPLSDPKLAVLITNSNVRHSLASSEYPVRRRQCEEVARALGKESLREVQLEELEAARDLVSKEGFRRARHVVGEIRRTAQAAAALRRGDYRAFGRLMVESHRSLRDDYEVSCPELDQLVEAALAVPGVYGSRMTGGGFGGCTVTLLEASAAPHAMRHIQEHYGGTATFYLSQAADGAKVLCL
Chain of D(1A) dopamine receptor (Homo sapiens) (P21728 whole entry, looked up): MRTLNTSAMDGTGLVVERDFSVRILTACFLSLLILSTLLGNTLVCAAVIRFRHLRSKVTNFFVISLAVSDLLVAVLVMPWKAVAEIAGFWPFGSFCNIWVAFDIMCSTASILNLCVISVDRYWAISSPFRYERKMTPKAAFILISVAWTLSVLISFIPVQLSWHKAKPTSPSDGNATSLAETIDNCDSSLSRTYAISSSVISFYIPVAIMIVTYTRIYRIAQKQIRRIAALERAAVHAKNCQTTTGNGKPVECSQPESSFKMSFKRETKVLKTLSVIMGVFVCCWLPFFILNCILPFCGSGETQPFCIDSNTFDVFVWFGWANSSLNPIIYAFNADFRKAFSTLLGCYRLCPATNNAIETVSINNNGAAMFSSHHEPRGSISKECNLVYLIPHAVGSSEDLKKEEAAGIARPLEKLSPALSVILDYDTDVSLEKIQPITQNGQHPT
Chain of Peptidyl-prolyl cis-trans isomerase NIMA-interacting 1 (Homo sapiens) (Q13526 whole entry, looked up): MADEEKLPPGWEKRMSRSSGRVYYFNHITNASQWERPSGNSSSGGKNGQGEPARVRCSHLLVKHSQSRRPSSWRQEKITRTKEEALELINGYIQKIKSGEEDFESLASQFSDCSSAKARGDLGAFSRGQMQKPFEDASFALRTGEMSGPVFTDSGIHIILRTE
Chain of Transient receptor potential cation channel subfamily V member 1 (Homo sapiens) (Q8NER1 whole entry, looked up): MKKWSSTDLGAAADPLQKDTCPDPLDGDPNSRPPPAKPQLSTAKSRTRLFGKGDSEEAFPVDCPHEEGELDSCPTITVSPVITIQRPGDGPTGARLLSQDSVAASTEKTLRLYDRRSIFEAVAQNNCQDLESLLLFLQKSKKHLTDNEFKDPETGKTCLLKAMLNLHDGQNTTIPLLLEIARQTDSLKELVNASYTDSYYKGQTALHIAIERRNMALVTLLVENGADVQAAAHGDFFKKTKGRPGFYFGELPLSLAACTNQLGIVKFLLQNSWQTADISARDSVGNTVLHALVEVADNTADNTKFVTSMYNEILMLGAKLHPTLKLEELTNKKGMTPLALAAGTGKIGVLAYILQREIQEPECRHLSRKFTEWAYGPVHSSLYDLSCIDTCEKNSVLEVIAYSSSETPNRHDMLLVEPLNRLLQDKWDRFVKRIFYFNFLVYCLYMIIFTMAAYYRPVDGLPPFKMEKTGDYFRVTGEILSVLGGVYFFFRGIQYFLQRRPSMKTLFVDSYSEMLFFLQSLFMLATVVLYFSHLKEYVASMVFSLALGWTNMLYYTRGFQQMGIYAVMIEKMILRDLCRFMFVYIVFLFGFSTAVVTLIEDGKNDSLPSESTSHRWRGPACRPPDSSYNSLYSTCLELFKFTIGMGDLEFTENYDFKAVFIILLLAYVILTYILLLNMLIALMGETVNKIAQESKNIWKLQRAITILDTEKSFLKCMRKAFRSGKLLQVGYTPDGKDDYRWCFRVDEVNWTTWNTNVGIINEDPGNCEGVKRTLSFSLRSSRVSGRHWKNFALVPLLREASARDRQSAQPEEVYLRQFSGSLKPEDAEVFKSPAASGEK
Chain of Thyrotropin-releasing hormone receptor (Homo sapiens) (P34981 whole entry, looked up): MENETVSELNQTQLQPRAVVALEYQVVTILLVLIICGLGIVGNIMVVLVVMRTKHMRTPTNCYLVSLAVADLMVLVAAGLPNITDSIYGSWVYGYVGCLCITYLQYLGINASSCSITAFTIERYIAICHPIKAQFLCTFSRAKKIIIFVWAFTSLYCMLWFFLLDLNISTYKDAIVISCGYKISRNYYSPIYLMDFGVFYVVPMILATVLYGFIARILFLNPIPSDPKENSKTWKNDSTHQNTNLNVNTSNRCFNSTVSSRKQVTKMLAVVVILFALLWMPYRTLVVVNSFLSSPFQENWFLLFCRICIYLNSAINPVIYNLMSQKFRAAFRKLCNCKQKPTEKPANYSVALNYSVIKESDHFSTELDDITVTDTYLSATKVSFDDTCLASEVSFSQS
Chain of ATPase family AAA domain-containing protein 5 (Homo sapiens) (Q96QE3 whole entry, looked up, the tested form may be a part): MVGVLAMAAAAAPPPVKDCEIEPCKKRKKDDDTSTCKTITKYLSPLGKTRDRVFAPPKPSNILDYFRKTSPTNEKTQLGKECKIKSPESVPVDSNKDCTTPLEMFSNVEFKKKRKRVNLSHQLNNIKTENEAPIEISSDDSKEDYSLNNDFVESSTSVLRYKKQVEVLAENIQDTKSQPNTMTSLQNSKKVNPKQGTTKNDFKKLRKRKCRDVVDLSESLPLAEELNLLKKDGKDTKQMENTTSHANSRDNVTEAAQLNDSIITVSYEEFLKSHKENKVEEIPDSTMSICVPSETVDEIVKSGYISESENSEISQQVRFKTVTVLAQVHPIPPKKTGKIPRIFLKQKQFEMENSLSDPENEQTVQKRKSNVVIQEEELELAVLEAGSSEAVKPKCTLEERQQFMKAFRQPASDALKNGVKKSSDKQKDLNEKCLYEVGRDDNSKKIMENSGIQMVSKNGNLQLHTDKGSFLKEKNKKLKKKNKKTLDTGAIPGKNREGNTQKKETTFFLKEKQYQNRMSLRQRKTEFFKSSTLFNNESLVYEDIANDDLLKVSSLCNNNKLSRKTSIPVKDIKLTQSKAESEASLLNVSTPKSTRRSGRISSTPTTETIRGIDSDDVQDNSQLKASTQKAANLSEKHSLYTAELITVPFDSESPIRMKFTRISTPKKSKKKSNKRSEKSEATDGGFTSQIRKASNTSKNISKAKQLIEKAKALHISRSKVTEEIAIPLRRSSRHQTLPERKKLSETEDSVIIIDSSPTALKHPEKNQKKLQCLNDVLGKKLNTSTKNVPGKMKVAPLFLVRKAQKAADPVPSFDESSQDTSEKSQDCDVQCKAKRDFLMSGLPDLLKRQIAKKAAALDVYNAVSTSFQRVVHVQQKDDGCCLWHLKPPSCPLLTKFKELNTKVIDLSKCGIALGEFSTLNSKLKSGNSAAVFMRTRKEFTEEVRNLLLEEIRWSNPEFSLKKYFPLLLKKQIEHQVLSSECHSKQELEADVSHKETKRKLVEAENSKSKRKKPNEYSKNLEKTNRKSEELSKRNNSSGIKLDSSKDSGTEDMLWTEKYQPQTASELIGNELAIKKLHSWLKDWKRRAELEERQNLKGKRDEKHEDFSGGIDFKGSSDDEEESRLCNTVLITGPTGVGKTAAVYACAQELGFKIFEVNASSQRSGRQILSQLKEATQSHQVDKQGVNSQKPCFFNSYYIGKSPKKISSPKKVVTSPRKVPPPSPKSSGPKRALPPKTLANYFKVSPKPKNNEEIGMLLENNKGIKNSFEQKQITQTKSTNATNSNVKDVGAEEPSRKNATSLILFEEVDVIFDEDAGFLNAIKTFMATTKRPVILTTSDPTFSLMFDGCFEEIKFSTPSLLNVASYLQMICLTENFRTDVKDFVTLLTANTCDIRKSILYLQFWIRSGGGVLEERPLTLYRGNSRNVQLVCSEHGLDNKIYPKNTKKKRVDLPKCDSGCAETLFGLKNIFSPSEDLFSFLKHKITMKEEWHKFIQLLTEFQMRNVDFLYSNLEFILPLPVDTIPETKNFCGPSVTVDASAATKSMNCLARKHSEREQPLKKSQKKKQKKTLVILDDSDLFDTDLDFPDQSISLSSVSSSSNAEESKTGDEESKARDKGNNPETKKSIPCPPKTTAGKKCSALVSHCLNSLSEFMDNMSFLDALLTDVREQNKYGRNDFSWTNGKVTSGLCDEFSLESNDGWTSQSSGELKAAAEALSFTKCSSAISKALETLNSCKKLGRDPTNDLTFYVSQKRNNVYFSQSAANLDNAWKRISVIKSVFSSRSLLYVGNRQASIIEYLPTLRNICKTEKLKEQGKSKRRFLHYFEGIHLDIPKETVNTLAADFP
Chain of ATP-dependent 6-phosphofructokinase (Trypanosoma brucei brucei) (O15648 whole entry, looked up): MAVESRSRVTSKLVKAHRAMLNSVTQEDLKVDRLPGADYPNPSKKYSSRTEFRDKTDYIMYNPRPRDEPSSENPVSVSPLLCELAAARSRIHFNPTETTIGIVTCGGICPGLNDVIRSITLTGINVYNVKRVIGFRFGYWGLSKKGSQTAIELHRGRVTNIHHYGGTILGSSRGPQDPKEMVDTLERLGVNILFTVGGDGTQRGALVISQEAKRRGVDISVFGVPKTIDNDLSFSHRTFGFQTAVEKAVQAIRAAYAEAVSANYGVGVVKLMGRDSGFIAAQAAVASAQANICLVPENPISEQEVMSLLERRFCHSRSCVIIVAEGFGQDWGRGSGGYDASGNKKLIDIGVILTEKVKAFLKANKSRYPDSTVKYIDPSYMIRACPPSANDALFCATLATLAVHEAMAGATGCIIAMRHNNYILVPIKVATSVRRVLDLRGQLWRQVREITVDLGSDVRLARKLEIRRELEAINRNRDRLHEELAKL
Chain of Phosphoglycerate kinase, glycosomal (Trypanosoma brucei brucei) (P07378 whole entry, looked up): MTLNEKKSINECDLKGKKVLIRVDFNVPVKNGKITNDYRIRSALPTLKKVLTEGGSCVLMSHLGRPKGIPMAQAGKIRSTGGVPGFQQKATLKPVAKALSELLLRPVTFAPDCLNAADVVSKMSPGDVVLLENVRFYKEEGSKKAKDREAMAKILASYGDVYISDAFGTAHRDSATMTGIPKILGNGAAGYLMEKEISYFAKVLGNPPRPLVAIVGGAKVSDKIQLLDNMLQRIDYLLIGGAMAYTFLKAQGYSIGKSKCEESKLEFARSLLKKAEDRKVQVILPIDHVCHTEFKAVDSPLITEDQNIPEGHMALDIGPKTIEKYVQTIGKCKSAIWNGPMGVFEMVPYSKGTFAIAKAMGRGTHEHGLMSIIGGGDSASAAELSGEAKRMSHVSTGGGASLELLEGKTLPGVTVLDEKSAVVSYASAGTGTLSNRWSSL

Take `CC1=C(CC(=O)O)c2cc(F)ccc2/C1=C\c1ccc(S(C)=O)cc1` (stereo not drawn): the call in [1], in assay [6], in [8], in [9], in assay [10] and in [11] was inactive. The compound was called inactive in assay [12] and in assay [13]. Further, the Potency result in assay [2], in [3], in [4], in assay [5], in [7] and in assay [14] was “inactive” each time. Also, the Potency entry in assay [15] and in assay [16] was “inactive” in each case. Besides, the viability change in assay [7] was -1.89%.
For the compound `CC(C)C(=O)c1c(C(C)C)nn2ccccc12`, the outcome in [17], in [6], in assay [8], in [9], in [10] and in [11] was inactive. For the same compound, the call in [12] and in [13] was inactive. Further, the Potency entry in assay [2], in assay [3], in assay [5], in assay [14], in assay [15] and in assay [16] was “inactive” each time. Moreover, the activation in [18] was -4.94% (inactive).
`COc1ccc(Cl)cc1C(=O)NCCc1ccc(S(=O)(=O)NC(=O)NC2CCCCC2)cc1`: the outcome in assay [17], in assay [1], in assay [6], in [8], in [9] and in [10] was inactive. Also, the result in [11], in assay [12] and in assay [13] was inactive. Further, the Potency entry in assay [2], in [3], in [5], in assay [14], in [15] and in [16] was “inactive” in each case. The activation in assay [18] was 1% (inactive).
Take `CCCCCCCCCCCCCCCC(=O)NCCO`: the outcome in assay [17], in assay [1], in assay [6], in assay [8], in [9] and in assay [10] was inactive. Also, the outcome in assay [11], in assay [12] and in assay [13] was inactive. The Potency entry in [2], in assay [3], in [4], in [5], in [7] and in [14] was “inactive” throughout. In addition, the Potency result in assay [15] and in assay [16] was “inactive” each time. Further, the activation in assay [18] is 1.06% (inactive). Further, the viability change in assay [7] was -3.02%.
Turning to `CNCCCC1c2ccccc2C=Cc2ccccc21`, the compound was called inactive in assay [1], in [6], in assay [8], in assay [9], in [10] and in assay [11]. Further, the result in [12] and in [13] was inactive. In addition, the Potency result in [2], in assay [4], in assay [5], in assay [7], in assay [14] and in [15] was “inactive” each time. Besides, the Potency in assay [3] is 11.2 µM (active). For the same compound, the activation in assay [18] was 7.31% (inactive). Further, the viability change in assay [7] stood at 4.24%.
`CN(C)CCCN1c2ccccc2CCc2ccccc21`: the result in assay [1], in assay [6], in assay [8], in [12] and in assay [13] was inactive. Further, the Potency entry in [2], in [5] and in assay [7] was “inactive” throughout. Moreover, in assay [18], the activation is 2.19% (inactive). Also, the viability change in assay [7] is -5.46%.
Regarding `NC(N)=NCCC[C@H](N)C(=O)O`, the outcome in assay [17], in assay [1], in [19], in assay [6], in assay [8] and in assay [9] was inactive. Moreover, the outcome in assay [10], in assay [11], in assay [12] and in [13] was inactive. The Potency result in assay [2], in assay [3], in assay [5], in assay [7], in assay [14] and in [15] was “inactive” throughout. Also, the Potency result in assay [16] was “inactive”. For the same compound, in [18], the activation was -0.438% (inactive). The viability change in assay [7] worked out at 3.44%.
